Assay outcomes from PubChem BioAssay.
PLK1 PBD inh – PLK1 (human) polo-box domain binding inhibition; P53350; Plk1 PBD binding of FITC phosphopeptide, fluorescence polarization; Potency, µM, usual class: inhibitors; 360,000 tested, 2.8% active; AID 720504; note: series mostly up to about 57 µM; nearly all actives have a fitted effect of over 65% in size
Sfp inh – inhibitors of Bacillus subtilis Sfp phosphopantetheinyl transferase. Q9F4F7. Biochemical Sfp PPTase activity, qHTS. Potency, µM, usual class: inhibitors. 310,000 tested, 3.5% active;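 note: the enzyme is Sfp with the accession as filed and its product quenches rhodamine fluorescence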
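Fluorescence-quenching assay: 15 nM Sfp-PPTase preincubated 15 min at room temperature with compound, then 5 uM rhodamine-CoA and 12.5 uM BHQ-2-labelled YbbR peptide added. Fluorescence (ex 525/em 598 nm) read at start and after 30 min; difference gives rate.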
BAZ2B inh – BAZ2B (human) inhibition; AlphaScreen BAZ2B-H3K14Ac peptide displacement; 360,000 tested, 4.4% active; Potency, µM (highest dose often 114 µM), most hits filed as inhibitors; Q9UIF8; note: nearly all actives have a fitted effect of over 60% in size
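Protein-peptide AlphaScreen: BAZ2B 50 nM, b-H3K14Ac 50 nM, 1x PBS pH 7.4 + 0.01% Tween-20. Preincubation 30 min RT; cpd 30 min RT (top 110 uM); beads 20 min RT, light-protected.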
HP1b chromo inh – inhibitors of HP1-beta chromodomain binding to methylated histone tails; Potency, µM (titrated, usually from 114 µM), most hits filed as inhibitors; 390,000 tested, 0.56% active; AlphaScreen HP1-beta / biotin-H3K9me3 peptide binding; P83916; note: nearly all actives have a fitted effect of over 70% in size
Target sequence (P83916 whole entry, looked up): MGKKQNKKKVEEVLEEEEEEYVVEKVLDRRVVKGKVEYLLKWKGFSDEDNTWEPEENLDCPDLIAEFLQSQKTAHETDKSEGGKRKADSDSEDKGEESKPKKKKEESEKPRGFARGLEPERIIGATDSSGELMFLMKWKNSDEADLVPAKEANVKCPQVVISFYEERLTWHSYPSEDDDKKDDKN
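Compound inhibition of the preformed complex between 50 nM HP1-beta and 50 nM biotinylated H3K9me3 peptide was read by AlphaScreen. Buffer was PBS pH 7.4 with 0.01% Tween-20. Incubations ran 30 min at room temperature, with 10 ug/mL donor/acceptor beads.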
G9a block – blocks human histone lysine methyltransferase G9a. Q96KQ7. G9a H3K9 monomethylation, AlphaScreen, 2 h. Potency, µM (top dose mostly 102 µM), hits mostly inhibitors. 350,000 tested, 8.8% active. AID 504332; note: nearly all actives have a fitted effect of over 75% in size
Target sequence (Q96KQ7 913-1193 limits assumed): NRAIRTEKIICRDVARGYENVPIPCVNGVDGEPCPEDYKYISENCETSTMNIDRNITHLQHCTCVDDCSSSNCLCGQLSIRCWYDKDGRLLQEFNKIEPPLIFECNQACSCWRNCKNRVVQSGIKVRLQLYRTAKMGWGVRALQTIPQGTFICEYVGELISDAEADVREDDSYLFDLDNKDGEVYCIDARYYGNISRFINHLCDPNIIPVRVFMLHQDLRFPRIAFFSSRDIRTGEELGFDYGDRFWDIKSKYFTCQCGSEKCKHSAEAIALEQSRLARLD
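AlphaScreen read-out: biotin-H3K9 peptide (500 nM) methylation by 20 nM enzyme with 20 uM SAM, 2 h at room temperature after 15 min compound preincubation; anti-monomethyl H3K9 antibody plus donor/acceptor beads, 10 min dark.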
JMJD2A Tudor inh – inhibitors of human JMJD2A Tudor domain. 390,000 tested, 4.4% active. O75164. AlphaScreen JMJD2A-Tudor / H3K4me3 peptide binding. Potency, µM (top dose mostly 114 µM), actives largely listed as inhibitors; note: nearly all actives have a fitted effect of over 50% in size
Hits are given with their value; n = inactive; u = inconclusive; x = no result shown; [ ] = dose if it differs, or a comment. Hits are enriched below; roughly 12% of the tested compounds scored in any of these assays. Calls come from the whole dose curve; as a rule, active = well fitted curve in the direction sought with a large enough effect; inconclusive = small, poorly fitted or top-dose-only effect, or another doubt; inactive = no such curve, though single readings can be large; an effect the other way counts as inactive or inconclusive.

SMILES | PLK1 PBD inh | Sfp inh | BAZ2B inh | HP1b chromo inh | G9a block | JMJD2A Tudor inh
Cn1c(SCC(=O)Nc2ccc3c(c2)OCCO3)nnc1C1CC1 | n | n | n | n | n | n
COC1=C(OC)C(=O)C(CCCCCCCCCCO)=C(C)C1=O | x | n | 50µM | x | u | x
OC(COc1ccc(Cl)cc1)CN1CCN(c2ccccn2)CC1 (stereo not given) | n | x | x | n | x | n
COc1ccc(CCNC(=O)CSc2nc3ccccc3nc2Cc2ccc(Cl)cc2)cc1OC | x | x | n | n | n | n
Cc1cc(=O)[nH]c(NN=C(CC(C)C)CC(C)C)n1 | n | 56µM | n | n | u | u
Cc1ccc2nc(NC(=S)NC(=O)c3ccc(OC(C)C)cc3)sc2c1 | n | n | 56µM | n | x | n
S=c1[nH]nc(-c2cccc3ccccc23)n1-c1cccnc1 | n | n | n | n | n | 20µM
Cc1ccc(C)c(N=Cc2ccc(-c3ccc([N+](=O)[O-])cc3)o2)c1 | n | n | u | u | 35µM | 56µM
FC(F)(F)c1cccc(-n2c(Cn3nnc4ccccc43)n[nH]c2=S)c1 | n | 89µM | n | n | x | n
COc1cc(OC)c2ccc(=O)oc2c1C(CCN1CCOCC1)c1ccc(N(C)C)cc1 (stereo not given) | x | n | x | x | 28.2µM | x
CCCCOP(=O)(OCCCC)C1(NS(=O)(=O)c2ccccc2)C=CC(=O)c2ccccc21 (stereo not given) | n | n | n | u | 1.8µM | u
CCCn1nnnc1NC(=O)COc1ccc(Br)cc1 | n | n | 79.4µM | n | n | u
C/C(C/C(C)=C1/SC(=S)NC1=O)=C1\SC(=S)NC1=O | 18.9µM | 79.4µM | n | u | 28.2µM | u
C#CCOCCOCCOCCNc1nc(N2CCOCC2)nc(N2CCN(C(=O)[C@H]([C@@H](C)CC)n3cc([C@@H](N)Cc4ccc(O)cc4)nn3)CC2)n1 | n | n | n | n | u | n
CCn1c(CSc2nc3ccccc3[nH]2)n[nH]c1=S | n | n | n | n | u | 6.31µM
Cc1ccc(N2CCN(S(=O)(=O)c3ccc4c(c3)CC(=O)N4)CC2)cc1 | x | x | x | x | x | n
CCN(CC)CCCNC(=O)C(=O)Nc1ccc2nc3n(c(=O)c2c1)CCCCC3 | x | x | n | n | n | n
COC(=O)CNC(=O)[C@@]1(C)C=C[C@@H](Cc2ccccc2)N1C(C)=O | x | n | x | x | x | x
COc1cccc(C(=O)NCc2n[nH]c(=S)n2-c2cccc(C)c2)c1 | n | n | n | n | u | 18µM
COC(=O)N(/C=C/c1ccc(OC)cc1)CCc1ccc(OC)c(OC)c1 | x | n | x | x | x | x
COCCCn1c(=S)[nH]c2sc3c(c2c1=O)CCCC3 | u | n | n | n | 8.9µM | u
CCOC(=O)c1c(NC(=O)c2cc(-c3ccc(OC)c(OC)c3)on2)sc(C)c1C | x | x | n | n | n | n
COc1ccccc1NC(=O)c1ccc(NC(=O)CSc2n[nH]c(N)n2)cc1 | 30µM | n | n | n | u | n
CS/C(N)=N/N=C/c1cc(C)ccc1O | u | n | n | n | x | n[11.4 µM]
O=C(OCc1cn([C@H]2CN(CC3CCCCC3)[C@@H](c3ccc(Cl)cc3)C[C@@H]2O)nn1)c1ccccc1 | n | x | x | x | x | x
Cc1ccc(C2/C(=C(\O)c3ccc4c(c3)OCCO4)C(=O)C(=O)N2CCCN(C)C)o1 (stereo not given) | x | n | n | x | 44.7µM | x
CC1CCN(CCCCOc2ccccc2F)CC1 | 30µM | n | 50µM | n | n | 10µM
OCCN(CC#CC(O)(c1ccccc1)c1ccccc1)CCO | n | n | u | n | 32µM | n
CCCN1CCN(S(=O)(=O)c2ccc3c(c2)NC(=O)C(C)C(=O)N3)CC1 (stereo not given) | n | n | u | n | n | n
